RE007 growth inh: qHTS Assay for Inhibitors of the HIV-1 protein Vpr. Potency, µM (series often up to 92.2 µM), inactives show top-dose activity change, negative = less growth, hits mostly inhibitors. actives 0.21% (n = 360,000). S. pombe RE007 Vpr strain, BacTiter-Glo ATP luminescence, 24 h; active = well fitted falling curve with a large enough effect; inconclusive = small, poorly fitted or top-dose-only effect; inactive = no such curve, though single readings can be large or run the other way; note: potency is the fitted concentration of half-maximal effect; % is set by controls: 0 for no effect and ±100 for the full control effect; nearly all actives have a fitted effect of over 50% in size
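Fission yeast RE007 carrying one integrated HIV-1 vpr copy, seeded at OD 0.01 in PMG+AL medium with 23 nL pinned compound. Grown 24 h at 30 degrees; viability read by BacTiter-Glo luminescence after 5 min.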
Tb PYK inh: qHTS of Trypanosoma Brucei Inhibitors; pyruvate kinase (Trypanosoma brucei), Q57TT1; TbPYK enzyme, Kinase-Glo Plus ATP luminescence, 45 min; Potency, µM (doses to about 76.8 µM), inactives show at the top dose activity, negative = inhibition, most hits filed as inhibitors; actives 0.12% (n = 410,000); note: potency is the fitted concentration of half-maximal effect; % is set by controls: 0 for no effect and ±100 for the full control effect; nearly all actives have a fitted effect of over 50% in size
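T. brucei PYK with substrate was exposed to pin-transferred compounds across a concentration series, then started with 130 uM ADP (final). After 45 min at room temperature, Kinase-Glo Plus luminescence was read, normalized and curve-fitted.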
Shiga inhibitor: A qHTS for Small Molecule Inhibitors of Shiga Toxin; actives 9.2% (n = 290,000); inhibition, % at 38.7 µM; Vero cells, Shiga toxin protein synthesis inhibition reporter; AID 2315, 2010; in the data active = inhibition mostly above about 28%, no sharp cut-off; inactive = mostly below about 43%; note: 0% is about no effect
Giardia FBPA inh-1: qHTS Assay for Inhibitors of Fructose-1,6-bisphosphate Aldolase from Giardia Lamblia; purified Giardia FBPA; Potency, µM (top dose mostly 59.6 µM), without a hit: at the highest dose activity, negative = inhibition, hits mostly inhibitors; actives 0.71% (n = 290,000); AID 2451, 2010; note: potency is the fitted concentration of half-maximal effect; % is set by controls: 0 for no effect and ±100 for the full control effect; nearly all actives have a fitted effect of over 55% in size
Target sequence (A8B2U2 whole entry, looked up): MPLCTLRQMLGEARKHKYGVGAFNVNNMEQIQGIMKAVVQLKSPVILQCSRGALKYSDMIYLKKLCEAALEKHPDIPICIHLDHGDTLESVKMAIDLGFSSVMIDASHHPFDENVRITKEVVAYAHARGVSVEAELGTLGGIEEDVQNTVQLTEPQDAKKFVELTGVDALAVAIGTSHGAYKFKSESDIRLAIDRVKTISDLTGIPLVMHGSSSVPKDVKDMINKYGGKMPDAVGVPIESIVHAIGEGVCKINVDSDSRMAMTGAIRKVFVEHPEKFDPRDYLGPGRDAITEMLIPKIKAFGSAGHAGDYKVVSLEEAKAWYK
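40 nM FBPA preincubated 10 min at RT with compound (up to 57.5 uM final), then substrate plus GAPDH/TPI/NAD/arsenate coupling and diaphorase/resazurin added. Fluorescence read after 20 min at RT, 525/598 nm.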
Cycloheximide cs: Cycloheximide Counterscreen for Small Molecule Inhibitors of Shiga Toxin; cell reporter, cycloheximide protein synthesis inhibition counterscreen; actives 12% (n = 300,000); AID 2314, 2010; max response, %; in the data active = max response mostly above about 13%, no sharp cut-off; inactive = mostly below about 14%; note: read at 38.3 µM for the half of the compounds with a filed dose; 0% is about no effect
LmPK inh: qHTS Assay for Inhibitors of Leishmania Mexicana Pyruvate Kinase (LmPK). purified LmPK, Kinase-Glo ATP luminescence, 1 h. Potency, µM (doses to about 57.5 µM), for the others: at the highest dose activity change, negative = inhibition, hits mostly inhibitors. actives 0.37% (n = 290,000); note: potency is the fitted concentration of half-maximal effect; % is set by controls: 0 for no effect and ±100 for the full control effect
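ATP generated from ADP (0.1 mM) and PEP (0.5 mM) by 0.1 nM LmPK over 1 h at room temperature (pH 7.2 imidazole buffer) was detected by coupled luciferase luminescence. Values were normalized to uninhibited and no-enzyme wells.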
Giardia growth: qHTS Assay for Inhibitors of Fructose-1,6-bisphosphate Aldolase from Giardia Lamblia: Giardia lamblia growth inhibition. Giardia lamblia trophozoite growth inhibition. AID 2785, 2010. actives 5% (n = 1,500). shares compounds with Giardia FBPA inh-1. Potency, µM (highest dose often 57.5 µM), inactives show top-dose activity change, negative = inhibition, actives largely listed as inhibitors;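 note: potency is the fitted concentration of half-maximal effect; trophozoites exposed to compound for 48 h at 37 °C; % is set by controls: 0 for no effect and ±100 for the full control effect; nearly all actives have a fitted effect of over 70% in size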
Mammal cell tox: qHTS Assay for Inhibitors of Fructose-1,6-bisphosphate Aldolase from Giardia Lamblia: Mammalian cellular toxicity; shares compounds with Giardia FBPA inh-1; mammalian cell viability counter-screen, qHTS; Potency, µM (series often up to 57.5 µM), for the others: at the top dose viability change, negative = toxicity, most hits filed as inhibitors; actives 4% (n = 1,500); AID 2786, 2010;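 note: Chinese hamster ovary cells used as mammalian cytotoxicity surrogate; viability measured as cellular ATP by luminescence; potency is the fitted concentration of half-maximal effect; compound exposure lasted 48 h before reading; % is set by controls: 0 for no effect and ±100 for the full control effect; nearly all actives have a fitted effect of over 60% in size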
Giardia FBPA inh-2: qHTS Assay for Inhibitors of Fructose-1,6-bisphosphate Aldolase from Giardia Lamblia: Primary screen confirmation. AID 2787, 2010. purified Giardia aldolase enzyme activity, qHTS. Potency, µM (highest dose often 57.5 µM), for the others: top-dose activity change, negative = inhibition, hits mostly inhibitors. shares compounds with Giardia FBPA inh-1. actives 5% (n = 1,500); note: potency is the fitted concentration of half-maximal effect; % is set by controls: 0 for no effect and ±100 for the full control effect; nearly all actives have a fitted effect of over 45% in size
Rabbit FBPA inh: qHTS Assay for Inhibitors of Fructose-1,6-bisphosphate Aldolase from Giardia Lamblia: Rabbit FBPA Selectivity; shares compounds with Giardia FBPA inh-1; Rabbit muscle FBPA enzyme inhibition, selectivity counter-screen; Potency, µM (top dose mostly 57.5 µM), for the others: at the top dose activity, negative = inhibition, actives largely listed as inhibitors; actives 4% (n = 1,500); note: potency is the fitted concentration of half-maximal effect; % is set by controls: 0 for no effect and ±100 for the full control effect; nearly all actives have a fitted effect of over 60% in size
Target sequence (P00883 whole entry, looked up): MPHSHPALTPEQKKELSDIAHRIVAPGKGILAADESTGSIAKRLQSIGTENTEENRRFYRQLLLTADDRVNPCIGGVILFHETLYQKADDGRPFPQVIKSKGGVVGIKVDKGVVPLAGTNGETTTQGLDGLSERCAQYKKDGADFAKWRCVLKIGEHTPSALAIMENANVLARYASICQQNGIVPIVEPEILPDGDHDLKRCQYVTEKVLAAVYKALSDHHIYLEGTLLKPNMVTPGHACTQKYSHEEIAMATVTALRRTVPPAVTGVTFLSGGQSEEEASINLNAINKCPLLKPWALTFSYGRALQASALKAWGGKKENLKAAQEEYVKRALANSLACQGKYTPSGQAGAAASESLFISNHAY
GAPDH counter: qHTS Assay for Inhibitors of Fructose-1,6-bisphosphate Aldolase from Giardia Lamblia: Coupling assay counterscreen confirmation | shares compounds with Giardia FBPA inh-1 | GAPDH coupling enzyme counterscreen, biochemical, qHTS | Potency, µM (highest dose often 57.5 µM), without a hit: at the highest dose activity change, negative = inhibition, usual class: inhibitors | actives 6% (n = 1,500); note: potency is the fitted concentration of half-maximal effect; % is set by controls: 0 for no effect and ±100 for the full control effect; nearly all actives have a fitted effect of over 55% in size
* = called active by the depositor; ? = inconclusive; nt = no result shown; [ ] = another dose, or the depositor's remark. The entries come from a sample that favours hits as a whole. Unless noted, calls come from the whole dose curve; as a rule, active = well fitted curve in the direction sought with a large enough effect; inconclusive = small, poorly fitted or top-dose-only effect, or another doubt; inactive = no such curve, though single readings can be large; an effect the other way counts as inactive or inconclusive.

SMILES | RE007 growth inh | Tb PYK inh | Shiga inhibitor | Giardia FBPA inh-1 | Cycloheximide cs | LmPK inh | Giardia growth | Mammal cell tox | Giardia FBPA inh-2 | Rabbit FBPA inh | GAPDH counter
CC(=O)NN1C(=O)c2ccccc2NC1c1ccc(N(C)C)cc1 (stereo unspecified) | 16% | 2% | 45 | -2% | 24 | 5% | nt | nt | nt | nt | nt
N/C(=N\OC(=O)C1CCCCC1)c1cccc(Br)c1 | 4% | -11% | -7 | 4% | -3 | -6% | nt | nt | nt | nt | nt
CCc1cc(S(=O)(=O)N2CCN(C(=O)c3ccco3)CC2)ccc1OC | 2% | 3% | -3 | 12% | -3 | 1% | nt | nt | nt | nt | nt
CN(Cc1cccnc1)Cc1cn(C)nc1-c1ccc(Oc2ccccc2)cc1 | -7% | 5% | -6 | 1% | -3 | 4% | nt | nt | nt | nt | nt
COCCNC(=S)NNc1ccc(Cl)c(C(=O)O)c1 | -1% | -22% | 12 | 7.1µM* | -3 | 8% | ? | 4% | -8% | -4% | -7%
O=C(COc1ccc(Cl)cc1)N1CCN(Cc2ccc([N+](=O)[O-])cc2)CC1 | -18% | -10% | 19 | 22µM* | -2 | -6% | -8%[10.4 µM] | -5% | -2% | 2% | 8%
Cc1nnc(SCC2=C(C(=O)O)N3C(=O)C(NC(=O)C(C)n4nc(C(F)(F)F)cc4C)C3SC2)s1 (stereo unspecified) | 2% | -5% | -16 | 6.3µM* | 15 | -2% | -11% | -6% | 2% | 2% | 14%
C/C(=N/O)c1ccccn1 | 8% | -1% | -6 | 3.2µM* | 6 | 4% | 0%[38.3 µM] | -19% | -21% | 13% | ?
Cc1[nH]c(=S)[nH]c(=O)c1CCC1OCCO1 | nt | 1% | -4 | 7.1µM* | -5 | 4% | 7%[38.3 µM] | -2% | 7% | 9% | -11%
O=CN1CCN(C(=S)NC(=O)c2ccc(Cl)cc2)CC1 | 2% | -4% | 14 | 10µM* | 2 | -5% | -5%[38.3 µM] | 10% | 2% | 5% | -7%
O=C1CCCc2nc(NCc3ccco3)ncc21 | -3% | -3% | 23 | 3% | -2 | 5% | nt | nt | nt | nt | nt
COc1ccccc1CNC(=O)CSc1nc(=O)[nH]c2c1CCCC2 | nt | 6% | nt | nt | nt | nt | nt | nt | nt | nt | nt
COC(=O)c1ccc(OCc2nn[nH]n2)cc1 | 20% | 1% | 6 | 32µM* | -2 | 0% | 21% | 19% | 14% | 12% | 14%
CCN(CC)CCCNC(=O)c1ccc2c3n(nc2c1)-c1ccc(Cl)cc1CO3 | -13% | 2% | nt | nt | nt | nt | nt | nt | nt | nt | nt
CCc1ccccc1NC(=O)[C@@H](c1ccccc1)N1Cc2ccccc2C1=O | nt | -4% | nt | nt | nt | nt | nt | nt | nt | nt | nt
O=C(Nc1cccc(S(=O)(=O)N2CCCC2)c1)c1ccc(Cl)nc1 | -4% | 0% | nt | nt | nt | nt | nt | nt | nt | nt | nt
Cc1cc(Nc2ccccc2C)n2nc(Cc3ccc(Cl)cc3)nc2n1 | nt | 0% | nt | nt | nt | nt | nt | nt | nt | nt | nt
CC(=O)Nc1nonc1-c1nnc(SCC(=O)Nc2cc(C)ccc2C)n1-c1ccccc1 | nt | 1% | nt | nt | nt | nt | nt | nt | nt | nt | nt
Cc1ccc(OCCOCCN2CCCCC2)c([N+](=O)[O-])c1 | -17% | 7% | -23 | 20µM* | -2 | -2% | 28% | -11% | -7% | 3% | 4%
COc1ccc2c(c1)C(=O)[C@@H](OC(=O)NCc1ccco1)[C@H](c1ccc(OC)c(Br)c1)O2 | nt | nt | nt | 4% | nt | nt | nt | nt | nt | nt | nt
CCOc1ccc(/C=C/c2nc(C#N)c(N3CCC(C)CC3)o2)cc1 | nt | -12% | nt | nt | nt | nt | nt | nt | nt | nt | nt
Brc1ccc(Oc2ncc(CN3CCN(c4ccccc4)CC3)s2)cc1 | ? | -3% | 39 | 0% | -4 | 6% | nt | nt | nt | nt | nt
C/C(=N\NC(N)=S)c1ccc2c(c1)OCCO2 | -26% | -11% | 43* | 18µM* | 26* | 0% | ? | -10% | 11% | 8% | 9%
CCC1COC(c2cccn2Cc2ccc(Cl)cc2)=N1 (stereo unspecified) | 4% | 5% | -1 | -7% | 12 | -4%[11.5 µM] | nt | nt | nt | nt | nt
Cn1c(Cc2ccccc2)n[nH]c1=S | -2% | 0% | -6 | -21% | -3 | 1% | nt | nt | nt | nt | nt
